We go through six molecules from PubChem BioAssay (EPA / NIEHS).

Experiment [1] deals with human Thyroid Receptor alpha (THRa1), THRA (gene 7067) (UniProt P10827). The experiment can be described thus: ATG_THRa1_TRANS: Attagene TRANS-FACTORIAL HepG2 Assay for human Thyroid Receptor alpha (THRa1) (AID 2283014). In a few lines: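 HepG2 cells transiently transfected with chimeric NR-Gal4 and GAL4-UAS reporter units, dosed 24 h. Reporter mRNA quantified by RT-PCR, fluorescent labeling, HpaI digestion and capillary electrophoresis; gain-of-signal fit versus DMSO.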
human Thyroid Receptor alpha (THRa1), THRA (gene 7067), sequence (P10827 whole entry, looked up, the tested form may be a part): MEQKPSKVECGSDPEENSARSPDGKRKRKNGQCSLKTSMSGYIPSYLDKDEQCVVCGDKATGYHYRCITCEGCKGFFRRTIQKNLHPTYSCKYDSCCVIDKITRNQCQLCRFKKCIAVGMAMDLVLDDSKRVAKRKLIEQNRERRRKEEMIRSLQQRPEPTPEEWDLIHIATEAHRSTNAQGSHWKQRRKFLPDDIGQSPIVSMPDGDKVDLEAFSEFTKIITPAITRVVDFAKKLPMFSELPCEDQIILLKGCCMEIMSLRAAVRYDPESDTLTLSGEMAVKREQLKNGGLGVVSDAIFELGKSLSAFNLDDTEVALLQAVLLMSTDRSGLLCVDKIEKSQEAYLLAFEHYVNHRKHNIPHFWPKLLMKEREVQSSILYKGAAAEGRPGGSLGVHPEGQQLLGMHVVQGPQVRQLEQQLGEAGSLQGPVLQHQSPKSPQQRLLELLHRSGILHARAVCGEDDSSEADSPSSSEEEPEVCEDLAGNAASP

Experiment [2] has as its target human Retinoid X Receptor beta (RXRb), RXRB (gene 6257) (UniProt P28702). As to the kind of experiment: ATG_RXRb_TRANS: Attagene TRANS-FACTORIAL HepG2 Assay for human Retinoid X Receptor beta (RXRb) (AID 2283013). In a few lines: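 Chimeric receptor-Gal4 activity was assessed in transiently transfected human HepG2 cells after 24 h exposure. Transcripts from GAL4-UAS reporters were quantified by fluorescent RT-PCR and capillary electrophoresis, with DMSO as negative control and baseline.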

Inconclusive results are not listed. Activity calls are given as the source filed them. How the source made its calls: active means hit-call score of the fitted dose curve at least 0.9, where 1 is the maximum; inconclusive means response in the unintended direction; inactive means score below 0.9.

human Retinoid X Receptor beta (RXRb), RXRB (gene 6257), sequence (P28702 whole entry, looked up, the tested form may be a part): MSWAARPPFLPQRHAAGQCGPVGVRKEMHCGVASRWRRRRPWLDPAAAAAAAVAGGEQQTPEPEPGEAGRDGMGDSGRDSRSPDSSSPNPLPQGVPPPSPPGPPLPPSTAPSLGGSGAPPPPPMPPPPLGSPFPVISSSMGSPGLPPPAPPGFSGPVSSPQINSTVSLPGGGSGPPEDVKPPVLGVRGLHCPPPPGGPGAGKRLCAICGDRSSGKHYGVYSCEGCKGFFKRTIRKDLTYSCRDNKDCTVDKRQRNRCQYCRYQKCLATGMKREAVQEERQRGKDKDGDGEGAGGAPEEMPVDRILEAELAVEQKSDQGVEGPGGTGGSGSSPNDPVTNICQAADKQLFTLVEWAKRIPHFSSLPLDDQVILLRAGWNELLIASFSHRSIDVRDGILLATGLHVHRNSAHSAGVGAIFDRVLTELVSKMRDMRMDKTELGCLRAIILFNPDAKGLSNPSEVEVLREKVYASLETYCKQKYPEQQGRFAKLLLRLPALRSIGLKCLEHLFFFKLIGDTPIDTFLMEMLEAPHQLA

For `CCc1nccnc1C`, in experiment [1], the result was inactive.

`COC(=O)C1=C(C)NC(C)=C(C(=O)OCC(C)C)C1c1ccccc1[N+](=O)[O-]` (configuration not stated): the result in experiment [1] was inactive.

With `CCC(C)OC(=O)c1ccc(O)cc1` (configuration not stated), the molecule was classed as inactive in experiment [1].

As for `NCCCN1CCN(CCCN)CC1`, the outcome in experiment [2] and in experiment [1] was inactive.

Regarding `Cc1ccccc1C`, the molecule was classed as inactive in experiment [1].

As to `CN(C)CCCN(C)C`, in experiment [1], the call was inactive.
